Test results from the supplement of paper PMC6555819.

Columns and labels:
Assay in all cases: PBM binding z-score (relative to random genomic background probes); higher = stronger binding; sequences stand for … in GC…GCGATTGACAGCGTAGAATGAAGG
[1] = tested on: PPARg:RXRa DBDmut IVT, anti-RXR (DBD mutation: RXRa K156A/R161A, NR concentration 270 nM, RXRa partner concentration 90 nM)
How it was run: (§1)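 For binding z-scores, the reference was random background probes on custom Agilent 4×180K protein-binding microarrays. These arrays were incubated 1 h with ligand-free nuclear receptor dimers in PBS pH 7.4, 2% milk, 0.02% Triton X-100, 1 mM DTT, 0.2 mg/mL BSA and 0.4 mg/ml salmon testes DNA. Fluorescence was scanned after antibody detection of each partner (one per run) and regression-normalized.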

[2] = tested on: PPARg:RXRa IVT, anti-PPARg (NR concentration 270 nM, RXRa partner concentration 90 nM)
How it was run: as §1

[3] = tested on: PPARg DBDmut:RXRa IVT, anti-PPARg (DBD mutation: PPARg1 K132A/R137A, NR concentration 270 nM, RXRa partner concentration 90 nM)
How it was run: as §1

[4] = tested on: PPARg DBDmut IVT, anti-PPARg (DBD mutation: PPARg1 K132A/R137A, NR concentration 270 nM)
How it was run: as §1

[5] = tested on: PPARg homodimer (NR concentration 180 nM)
How it was run: as §1

[6] = tested on: PXR:RXRa (NR concentration 270 nM, RXRa partner concentration 90 nM)
How it was run: as §1

[7] = tested on: PXR homodimer (NR concentration 270 nM)
How it was run: as §1

[8] = tested on: RARa:RXR (NR concentration 270 nM, RXRa partner concentration 90 nM)
How it was run: as §1

[9] = tested on: RARa homodimer (NR concentration 270 nM)
How it was run: as §1

[10] = tested on: RARb:RXRa (NR concentration 270 nM, RXRa partner concentration 90 nM)
How it was run: as §1

[11] = tested on: RARb homodimer (NR concentration 270 nM)
How it was run: as §1

[12] = tested on: RARg:RXRa (NR concentration 270 nM, RXRa partner concentration 90 nM)
How it was run: as §1

[13] = tested on: RARg homodimer (NR concentration 270 nM)
How it was run: as §1

[14] = tested on: RXRa DBDmut IVT, anti-RXR (DBD mutation: RXRa K156A/R161A, NR concentration 90 nM)
How it was run: as §1

[15] = tested on: RXRa homodimer (NR concentration 180 nM)
How it was run: as §1

[16] = tested on: THRa:RXRa (NR concentration 90 nM, RXRa partner concentration 90 nM)
How it was run: as §1

[17] = tested on: THRa homodimer (NR concentration 90 nM)
How it was run: as §1

[18] = tested on: VDR:RXRa (NR concentration 270 nM, RXRa partner concentration 90 nM)
How it was run: as §1

[19] = tested on: VDR homodimer (NR concentration 270 nM)
How it was run: as §1

| Sequence | PBM binding z-score [1] | PBM binding z-score [2] | PBM binding z-score [3] | PBM binding z-score [4] | PBM binding z-score [5] | PBM binding z-score [6] | PBM binding z-score [7] | PBM binding z-score [8] | PBM binding z-score [9] | PBM binding z-score [10] | PBM binding z-score [11] | PBM binding z-score [12] | PBM binding z-score [13] | PBM binding z-score [14] | PBM binding z-score [15] | PBM binding z-score [16] | PBM binding z-score [17] | PBM binding z-score [18] | PBM binding z-score [19] |
| --- | --- | --- | --- | --- | --- | --- | --- | --- | --- | --- | --- | --- | --- | --- | --- | --- | --- | --- | --- |
| CCTAGCAGGCCAATCTGAGTCACTCAAGGCTTGA | 1.42 | 0.0725 | -1.14 | -1.49 | 0.0523 | -0.832 | -0.519 | -0.853 | -0.569 | -0.0528 | -0.614 | -0.539 | -0.118 | 0.122 | -0.769 | -0.175 | -0.499 | -0.947 | -0.793 |
| CGAACTAGGTCAGAACAGGACAGTGAAGGATGAT | 7.21 | 6.92 | 1.26 | 0.744 | 0.92 | 0.787 | -0.0517 | 0.927 | 0.693 | 2.77 | 1.92 | 2.45 | 3.34 | 0.418 | 1.23 | 3.41 | 0.173 | 0.634 | -0.0967 |
| AGAATGAGGTTATTAGGATCAGGGAATTGCGGTC | 3.64 | 3.55 | 0.306 | 0.466 | 1.24 | 1.38 | 0.752 | 1.57 | 1.06 | 1.53 | 1.24 | 1.4 | 0.986 | 2.16 | 1.9 | 2.35 | 1.11 | 2.7 | 1.87 |
| AGTTAAAGTTCATCTAGGTAACGTAAGATATGCT | 1.51 | 3.39 | 1.68 | 1.41 | 2.77 | 4.75 | 6.53 | 3.23 | 2.39 | 4.79 | 3.84 | 5.06 | 5.65 | 4.63 | 4.14 | 3.21 | 0.583 | 4.42 | 5.32 |
| GCTGCTAGGTCAACTGATGATCAGCTAAAGCTCG | 4.79 | 4.29 | -0.231 | 0.333 | 1.28 | 1.34 | -0.82 | 2.48 | -0.292 | 4.25 | 3.3 | 4.46 | 5.15 | 1.46 | 2.75 | 2.85 | 0.808 | 1.38 | -0.0271 |
| TATACAGGGTCAAAGGCCAGAGGACGAATGTCGA | 1.96 | 4.98 | 2.24 | 2.72 | 3.14 | 4.5 | 0.565 | 5.97 | 0.998 | 4.43 | 3.52 | 5.92 | 5.44 | 2.95 | 7.17 | 3.5 | 0.968 | 4.73 | 2.9 |
| CCTATTAGTTGACCAGAAGGGCAACCGAAGCTCG | 0.319 | 0.518 | -0.0786 | 0.481 | 1.64 | 0.463 | 0.906 | 0.452 | 2.07 | 1.61 | 1.88 | 1.45 | 0.985 | 0.633 | 0.786 | 0.606 | 0.383 | 0.596 | 0.595 |
| GGAAAGAGGGCAAAGTTGATAGCATCTGTCGACG | 3.73 | 3.74 | 1.03 | -0.31 | 1.67 | 1.77 | 0.468 | 2.25 | 0.527 | 2.77 | 1.93 | 2.84 | 2.38 | 1.85 | 2.81 | 1.08 | 0.0442 | 1.53 | 1.18 |
| ATCGAAAGGTCGGGGTGAGTATAGAGAAAGGGAA | 1.56 | 2.45 | 1.09 | 2.25 | 1.98 | 2.77 | 1.39 | 3.03 | 1.53 | 3.83 | 2.88 | 3.7 | 3.63 | 1.78 | 3.77 | 3.06 | 1.35 | 3.1 | 1.52 |
| TAGCCCAGGTCATGCGGGCCAGTATAGTGTCGGC | 0.638 | 2.57 | -0.0508 | -0.838 | 0.868 | 2.52 | 0.093 | 3.04 | -0.161 | 3.74 | 2.94 | 4.07 | 3.99 | 1.22 | 3.45 | 3.85 | 2.4 | 3.7 | 1.49 |
| ATCTCTAGGTAAAGTTCAGTGAAAGATCGATAGA | 2.6 | 2.6 | 1.37 | 0.916 | 1.68 | 2.11 | 1.93 | 1.86 | 1.27 | 2.86 | 2.65 | 2.18 | 2.77 | 1.72 | 1.42 | 1.24 | 0.317 | 1.73 | 2.53 |
| TCATATAGGTAAACAGGTGAAACTCCGTAAGTTA | 5.13 | 4.56 | 1.07 | 1.38 | 1.21 | 0.711 | 0.237 | 1.28 | 0.733 | 0.76 | 0.92 | 0.806 | 0.575 | 1.37 | 1.47 | 0.984 | 0.268 | 1.19 | 0.307 |
| TAGCCTAGGTCGTTGGGCCAGTATAGTACGCATC | -0.226 | 0.592 | -0.845 | -0.754 | -0.186 | -0.0683 | -0.446 | 0.0528 | -0.627 | 1.02 | 0.513 | 0.529 | 0.698 | 0.311 | 0.61 | 0.621 | 0.0467 | 0.153 | 0.0773 |
| ACTAGCACGCCAAGTTTGGGTCACTCAAACAAAG | -0.764 | 0.325 | -0.643 | -0.578 | 0.00723 | 0.524 | -0.537 | 0.981 | -0.534 | 1 | 1.5 | 0.693 | 0.804 | -0.276 | 0.756 | 2.02 | 0.988 | 0.247 | -0.0889 |
| CACACTAGGTCACGAAAGGTCAAAGTCGAATGAC | 7.74 | 8.37 | 3.1 | 1.95 | 5.51 | 7.26 | 2.87 | 7.78 | 2.46 | 5.97 | 5.91 | 7.95 | 8.87 | 2.87 | 8.16 | 5.26 | 3.18 | 7.02 | 3.49 |
